Out of some 310,000 compounds screened, about 14,000 (4.5%) showed an effect of 50% or more. The effect is printed as a negative number. Shown is part of a subset that was picked to be rich in strong results.
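Also: peak tail current of the secondary pulse compared with the same well before compound.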

human ether-à-go-go-related gene (hERG) potassium channel, sequence (Q12809 whole entry, looked up): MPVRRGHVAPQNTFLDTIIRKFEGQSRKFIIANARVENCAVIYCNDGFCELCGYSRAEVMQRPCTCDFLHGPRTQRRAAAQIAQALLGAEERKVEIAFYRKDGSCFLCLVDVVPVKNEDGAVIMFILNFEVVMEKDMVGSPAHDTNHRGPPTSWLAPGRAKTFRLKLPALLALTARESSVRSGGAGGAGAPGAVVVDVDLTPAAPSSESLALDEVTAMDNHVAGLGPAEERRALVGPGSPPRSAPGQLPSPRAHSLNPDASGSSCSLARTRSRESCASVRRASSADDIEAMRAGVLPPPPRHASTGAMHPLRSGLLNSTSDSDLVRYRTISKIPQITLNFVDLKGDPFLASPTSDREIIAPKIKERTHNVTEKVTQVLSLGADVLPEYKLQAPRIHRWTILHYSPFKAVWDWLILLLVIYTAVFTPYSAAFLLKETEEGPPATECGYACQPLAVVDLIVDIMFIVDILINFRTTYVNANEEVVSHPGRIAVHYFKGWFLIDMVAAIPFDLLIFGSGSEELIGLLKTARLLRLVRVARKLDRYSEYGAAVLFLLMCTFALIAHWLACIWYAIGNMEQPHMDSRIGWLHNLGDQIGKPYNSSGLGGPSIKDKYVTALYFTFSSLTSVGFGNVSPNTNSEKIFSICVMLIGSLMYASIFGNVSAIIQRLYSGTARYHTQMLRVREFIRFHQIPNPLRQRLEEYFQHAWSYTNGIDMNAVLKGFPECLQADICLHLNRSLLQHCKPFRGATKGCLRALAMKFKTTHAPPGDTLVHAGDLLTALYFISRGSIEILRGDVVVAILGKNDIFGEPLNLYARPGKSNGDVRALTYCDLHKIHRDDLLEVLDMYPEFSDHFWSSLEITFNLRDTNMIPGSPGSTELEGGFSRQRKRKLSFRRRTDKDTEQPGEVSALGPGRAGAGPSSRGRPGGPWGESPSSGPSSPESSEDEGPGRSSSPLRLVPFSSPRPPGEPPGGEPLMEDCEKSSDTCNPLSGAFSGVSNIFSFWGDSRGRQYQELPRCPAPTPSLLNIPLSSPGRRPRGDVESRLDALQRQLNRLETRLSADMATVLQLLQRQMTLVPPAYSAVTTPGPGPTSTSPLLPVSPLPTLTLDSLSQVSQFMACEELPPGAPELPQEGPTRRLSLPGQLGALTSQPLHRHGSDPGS

This test addresses human ether-à-go-go-related gene (hERG) potassium channel (human, UniProt Q12809). Description: primary screen, population patch clamp on CHO cells stably expressing hERG; higher = less effect of the substance.
Consider `Cc1ccc(OCc2nnc(SCC(=O)N3CCc4ccccc43)n2C)cc1`, for which the “hERG current change (%, negative = inhibition) at 10uM” value stood at 16.4%. To `CC(C)OC(=O)CSc1nnc2c(n1)[nH]c1ccc(F)cc12` belongs 8.22%; to `Cc1ccc(Nc2nc(N)nc(CCl)n2)cc1`, 1.76%; to `CCOC(=O)NC1(C(F)(F)F)NC(=O)N(C2CCCCC2)C1=O` (centres unmarked), -3.7%. Turning to `CCNc1cc2n(c(=O)n1)CCc1cc(OC)c(OC)cc1-2`, the “hERG current change (%, negative = inhibition) at 10uM” value was -19.5%.

For the compound `COC(=O)Nc1ccc(S(=O)(=O)N2CCCCC2)cc1`, the “hERG current change (%, negative = inhibition) at 10uM” value is -4.21%.

`COc1ccc(-c2cc(C)no2)cc1S(=O)(=O)N1CCN(c2ccc([N+](=O)[O-])cc2)CC1`: the “hERG current change (%, negative = inhibition) at 10uM” value is listed as -76.2%. To `Br.c1ccc(-c2ccccc2OCc2nnc3n2CCC3)cc1` belongs 16.3%; to `CCCC(=O)Nc1cc(-c2nnc(OC)c3ccccc23)ccc1N1CCCCC1`, -36.3%. To `CCOC(=O)N1CCC(NC(=O)c2cc(S(=O)(=O)N3CCC4(CC3)OCCO4)ccc2F)CC1` belongs -6.9%.

In the case of `O=C(CCc1nnc2ccc(NCc3ccccc3Cl)nn12)NC1CCCCC1`, the “hERG current change (%, negative = inhibition) at 10uM” value is -7.98%. In the case of `O=C(N/N=C(\c1ccccc1)c1ccccn1)c1cccc([N+](=O)[O-])c1`, the “hERG current change (%, negative = inhibition) at 10uM” value is on record as -65.6%. As for `O=c1c2cccc3c2c(nn1CN1CCOCC1)-c1ccccc1-3`, the “hERG current change (%, negative = inhibition) at 10uM” value is given as -11.5%. On to `CC(C)CC(COCc1ccc(C(F)(F)F)cc1)N1CCN(C(=O)c2ccc(C(F)(F)F)cc2)CCC1=O` (centres unmarked), for which the “hERG current change (%, negative = inhibition) at 10uM” value is -16.7%. As for `CCOC(=O)c1sc2nc(C)nc(N3CCN(c4ncccn4)CC3)c2c1C`, the “hERG current change (%, negative = inhibition) at 10uM” value is reported as 1.82%. Consider `O=C(COC(=O)c1ccc(Br)o1)NCc1cccs1`, for which the “hERG current change (%, negative = inhibition) at 10uM” value is recorded as -4.11%. For `Cc1ccccc1C(=O)NCCCNC(=O)c1cnccn1`, the “hERG current change (%, negative = inhibition) at 10uM” value is reported as 13.5%. To `CCOc1ccc2ncc(C(=O)c3ccc(OC)cc3)c(N3CCN(CC)CC3)c2c1` belongs -74.5%.

As to `CC(C)(C)C1CCC(=NNC(=O)c2cc3c(s2)CCCC3)CC1` (centres unmarked), the “hERG current change (%, negative = inhibition) at 10uM” value is recorded as 20.1%.

Regarding `Cc1ccc(OC(=S)Nc2ccccc2)c(C)c1`, the “hERG current change (%, negative = inhibition) at 10uM” value was 6.7%. To `C#CCOCCOCCOCCNc1nc(N2CCN(C(=O)CCCCCCCCCCNC(=O)[C@@H](CCC(=O)O)n3cc(CCCCCN)nn3)CC2)nc(N2CCN(C(=O)CCCCCCCCCCNC(=O)[C@H](CO)n3cc(CCCSC)nn3)CC2)n1` belongs 11.9%. The result for `C=CCn1c(Oc2ccccc2F)nc2c1c(=O)n(C)c(=O)n2C` reads 2.59%; that for `CCOC(=O)C1(CCOc2ccccc2)CCN(Cc2cccn2-c2cccnc2)CC1`, -51.8%. Regarding `CCN(CCN1CCCC1)C(=O)c1cc(COc2ccccc2SC)on1`, the “hERG current change (%, negative = inhibition) at 10uM” value was -32.1%. The result for `O=C1CSC(c2ccncc2)N1Cc1ccc(F)cc1` (centres unmarked) reads 1.53%. Take `COC(=O)c1c(-c2ccc(F)cc2)csc1NC(=O)c1ccco1`: the “hERG current change (%, negative = inhibition) at 10uM” value came to 22.9%. To `Cc1ccc(N2C(=N)SCC2=O)cc1Cl` belongs -70.6%.

On to `COC(=O)[C@H]1C[C@@H]1[C@H](NC(=O)c1cc(C)on1)c1ccccc1`, for which the “hERG current change (%, negative = inhibition) at 10uM” value is on record as 10.3%. For the compound `COc1ccccc1CNC(=O)c1ccccc1OCc1ccc(F)cc1`, the “hERG current change (%, negative = inhibition) at 10uM” value was -10%. The result for `CC(=O)c1cccc(OCC(O)CN2CC=C(c3ccccc3)CC2)c1.O=C(O)C(=O)O` (centres unmarked) reads -68.9%. To `CCn1cc(C(=O)NCCc2ccccc2)c(=O)c2cc(S(=O)(=O)N3CCCC3)ccc21` belongs 1.7%; to `CC(SC#N)C(=O)C12CC3CC(CC(C3)C1)C2` (centres unmarked), -8.99%. To `COc1cccc(N2C(=O)C3CCCN3C2c2ccc(Cl)cc2)c1` (centres unmarked) belongs -1.05%; to `O=C(CN1CCN(S(=O)(=O)N2CCCCC2)CC1)Nc1cc(Cl)ccc1Cl`, 10.7%.

On to `C=CCOc1c(CNc2ccc3[nH]c(=O)[nH]c3c2)cccc1OC`, for which the “hERG current change (%, negative = inhibition) at 10uM” value stood at 10.1%. To `COc1ccc(OC(C)c2nnc(N)s2)cc1` (centres unmarked) belongs -71.4%; to `O=C1OC(/C=C/c2ccc(Cl)cc2)=NC/1=C/c1ccco1`, 2.78%. To `CCn1c(=O)c(C(=O)NNC(=O)c2ccccc2Cl)c(O)c2ccccc21` belongs 7.09%; to `COc1ccccc1OCC(=O)NCCSCc1ccccc1Cl`, -22.6%. `O=C(O)Cn1c(SCCOc2ccccc2)nc2ccccc21`: the “hERG current change (%, negative = inhibition) at 10uM” value is 0.876%. With `CC1(C)CC(=O)c2cc(OCC(=O)NCCCN3CCN(c4ccc(F)cc4)CC3)ccc2O1`, the “hERG current change (%, negative = inhibition) at 10uM” value is -72.9%. Regarding `CSC1=NSC2=NC(=O)/C(=C\c3ccc(OC(=O)c4ccco4)cc3)C(=N)N12`, the “hERG current change (%, negative = inhibition) at 10uM” value came to 9.54%.

In the case of `CCN1CCN(c2c(C=O)c(Cl)nc3ccc(OC)cc23)CC1`, the “hERG current change (%, negative = inhibition) at 10uM” value is -54.5%. For the compound `CC1CCN(c2ccc(C(=O)O)cc2)CC1`, the “hERG current change (%, negative = inhibition) at 10uM” value worked out at 2.86%. To `CCN(CC)S(=O)(=O)c1ccc(OC(C)C)nc1` belongs -1.16%; to `COc1ccc(C(CC(=O)N2CCC3(CC2)OCCO3)NS(=O)(=O)c2ccc(OC)cc2)cc1` (centres unmarked), 7.14%. In the case of `CCN(CC)c1ccc(N2C(=NC(=O)C3CCCO3)SC3CS(=O)(=O)CC32)cc1` (centres unmarked), the “hERG current change (%, negative = inhibition) at 10uM” value was found to be 3.6%. The result for `COCCNC(=S)N1CCC(c2nc(-c3ccc(F)cc3)no2)CC1` reads -18.9%; that for `COc1ccccc1Nc1nnc(SCc2nnc(-c3cc(OC)c(OC)c(OC)c3)o2)s1`, -21.7%; that for `CN1CCN(S(=O)(=O)c2cccc(C(=O)O)c2)CC1`, 10.8%.

As for `COc1cccc(CNC(=O)C(=O)N2CCC3(CC2)OCCN3S(=O)(=O)c2ccc(C)cc2)c1`, the “hERG current change (%, negative = inhibition) at 10uM” value is given as -57%. The result for `CCOc1ccc(NC(=O)NCC2CCN(Cc3ccc(F)cc3)CC2)cc1` reads -76.4%.

Take `O=C(NCCN1CCOCC1)c1cc([N+](=O)[O-])ccc1Cl`: the “hERG current change (%, negative = inhibition) at 10uM” value is given as 6.5%. For `CCOC(=O)[C@H]1[C@H]2COc3ccc(Cl)cc3[C@@H]2N2C(=O)c3cc(C)ccc3NC(=O)[C@@]12C`, the “hERG current change (%, negative = inhibition) at 10uM” value amounted to 5.63%. The result for `Cc1ccc(C)c(N2CCN(CC(=O)Nc3ccc4[nH]c(=O)[nH]c4c3)CC2)c1` reads -3.56%; that for `OC(CN1CC=C(c2ccccc2)CC1)c1ccccc1` (centres unmarked), -33%.
